Reference: PubChem BioAssay (Tox21)
Records with an inconclusive call do not appear. Calls of active or inactive are those of the source. Unless noted, calls follow the shape of the dose curve; as a rule, active = well fitted curve in the direction sought with a large enough effect in the repeat runs; inconclusive = weak or mixed curves; inactive = no such curve, though single readings can be large; an effect the other way counts as inactive or inconclusive.

Columns and labels:
[1] = target: Estrogen receptor beta (Homo sapiens) (UniProt Q92731); experiment: qHTS assay to identify small molecule agonists of the estrogen receptor beta (ER-beta) signaling pathway (AID 1259377; active = well fitted activation curve with a large enough effect in the signal ratio in the repeat runs, not every such curve was filed as active; the % refers to the signal ratio)
Summary of the method: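 ER-beta-UAS-bla HEK293T (GripTite) cells carrying a UAS-driven beta-lactamase reporter, in medium with 2% charcoal-stripped FBS, were exposed to compounds for 16 hr at 37C; LiveBLAzer B/G FRET substrate was then added and fluorescence read after 2 hours at room temperature.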

[2] = qHTS assay to identify small molecule agonists of the estrogen receptor beta (ER-beta) signaling pathway - cell viability counter screen (AID 1259380); also: nearly all actives have a fitted effect of over 30% in size; also: potency is read from the fitted curve at half-maximal effect
Summary of the method: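 Compounds dissolved in DMSO were pin-transferred onto ER-beta-UAS-bla HEK293T cells that had settled 6 hr, and exposure ran 16 hr at 37C. Following the reporter read, CellTiter-Glo luminescence after 30 min at room temperature indicated cytotoxicity.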

[3] = target: Estrogen receptor (Homo sapiens) (UniProt P03372); experiment: qHTS assay to identify small molecule agonists of the estrogen receptor alpha (ER-alpha) signaling pathway in the presence of an antagonist (AID 1259383; calls by dose curve; also: top concentration of the series differs between compounds; nearly all actives have a fitted effect of over 15% in size)
Summary of the method: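 Luminescent ERE-luciferase reporter, VM7Luc4E2 cells (endogenous ER-alpha); 10.0nM ICI-182,780 final; 15-point compound titration; 22hr at 37C; ONE-Glo, 30min RT.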

[4] = qHTS assay to identify small molecule agonists or antagonists of the thyroid stimulating hormone receptor (TSHR) signaling pathway - wild type cell line counter screen (AID 1259384; calls by dose curve; also: potency is read from the fitted curve at half-maximal effect)
Summary of the method: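 Wild-type Hek293 cells, 800/well, 18 h at 37C, then compound with Ro20-1724 for 30 min RT. cAMP by HTRF (cAMP-d2/anti-cAMP cryptate), 1 h RT, fluorescence read. 15 concentrations, triplicates.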

[5] = target: Thyrotropin receptor (Homo sapiens) (UniProt P16473); experiment: qHTS assay to identify small molecule antagonists of the thyroid stimulating hormone receptor (TSHR) signaling pathway (AID 1259385; calls by dose curve; also: nearly all actives have a fitted effect of over 20% in size)
Summary of the method: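 TSHR-HEK293 cells (800/well) plated 18 h, then compounds with Ro20-1724 and TSH at 1.5 ng/mL final, 30 min at room temperature. cAMP quantified by HTRF (cAMP-d2/anti-cAMP-cryptate, 1 h); 15 concentrations in triplicate.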

[6] = qHTS assay to identify small molecule agonists of the estrogen receptor alpha (ER-alpha) signaling pathway in the presence of an antagonist - cell viability counter screen (AID 1259386);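 also: series mostly up to about 92 µM; cells exposed to compounds for 22 h at 37 °C before the viability read; nearly all actives have a fitted effect of over 30% in size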
Summary of the method: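 Using estrogen-depleted VM7Luc4E2 cells, the 15-concentration compound series was applied together with 10.0nM ICI-182,780 and incubated 22hr at 37C/5% CO2. Cell viability was then scored by CellTiter-Fluor.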

[7] = qHTS assay to identify small molecule agonists of the androgen receptor (AR) signaling pathway in the presence of an antagonist - cell viability counter screen (AID 1259379);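 also: MDA-kb2 human breast cancer cells carrying an MMTV luciferase reporter; series mostly up to about 92 µM; nearly all actives have a fitted effect of over 25% in size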
Summary of the method: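 Each compound was tested at 15 concentrations on MDA-kb2 cells in the presence of 3.0uM nilutamide. Viability was measured by CellTiter-Fluor fluorescence after a 16 hr incubation at 37C in a CO2-free atmosphere.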

[8] = target: Androgen receptor (Homo sapiens) (UniProt P10275); experiment: qHTS assay to identify small molecule agonists of the androgen receptor (AR) signaling pathway in the presence of an antagonist (AID 1259381; calls by dose curve; also: nearly all actives have a fitted effect of over 15% in size; also: potency is read from the fitted curve at half-maximal effect)
Summary of the method: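 Plated MDA-kb2 cells (3,000/well) were pre-incubated 5hr, given nilutamide (3.0uM final) or buffer, then dosed with compounds in DMSO at 15 concentrations. Luciferase activity was quantified by luminescence after 16hr at 37C.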

[9] = qHTS assay to identify small molecule antagonists of the estrogen receptor beta (ER-beta) signaling pathway - cell viability counter screen (AID 1259382); also: nearly all actives have a fitted effect of over 55% in size; also: potency is read from the fitted curve at half-maximal effect; as to activity change, negative = cytotoxicity: series mostly up to about 92 µM
Summary of the method: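 CellTiter-Glo ATP luminescence measured after the LiveBLAzer read in the same wells; ER-beta-UAS-bla HEK293T cells, 16 hr compound treatment with 1nM 17-beta-estradiol agonist at 37C, 5% CO2.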

[10] = target: Estrogen receptor beta (Homo sapiens) (UniProt Q92731); experiment: qHTS assay to identify small molecule antagonists of the estrogen receptor beta (ER-beta) signaling pathway (AID 1259378; active = well fitted inhibition curve with a large enough effect in the signal ratio in the repeat runs, not every such curve was filed as active; the % refers to the signal ratio)
Summary of the method: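 ER-beta-UAS-bla HEK293T cells in 2% charcoal-stripped FBS medium treated with compound plus 1nM final 17-beta-estradiol for 16 hr at 37C. Beta-lactamase reporter read by FRET substrate fluorescence after 2 hours at room temperature.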
% is scaled to controls: 0 for no effect and ±100 for the full control effect.

Androgen receptor (Homo sapiens), sequence (P10275 whole entry, looked up): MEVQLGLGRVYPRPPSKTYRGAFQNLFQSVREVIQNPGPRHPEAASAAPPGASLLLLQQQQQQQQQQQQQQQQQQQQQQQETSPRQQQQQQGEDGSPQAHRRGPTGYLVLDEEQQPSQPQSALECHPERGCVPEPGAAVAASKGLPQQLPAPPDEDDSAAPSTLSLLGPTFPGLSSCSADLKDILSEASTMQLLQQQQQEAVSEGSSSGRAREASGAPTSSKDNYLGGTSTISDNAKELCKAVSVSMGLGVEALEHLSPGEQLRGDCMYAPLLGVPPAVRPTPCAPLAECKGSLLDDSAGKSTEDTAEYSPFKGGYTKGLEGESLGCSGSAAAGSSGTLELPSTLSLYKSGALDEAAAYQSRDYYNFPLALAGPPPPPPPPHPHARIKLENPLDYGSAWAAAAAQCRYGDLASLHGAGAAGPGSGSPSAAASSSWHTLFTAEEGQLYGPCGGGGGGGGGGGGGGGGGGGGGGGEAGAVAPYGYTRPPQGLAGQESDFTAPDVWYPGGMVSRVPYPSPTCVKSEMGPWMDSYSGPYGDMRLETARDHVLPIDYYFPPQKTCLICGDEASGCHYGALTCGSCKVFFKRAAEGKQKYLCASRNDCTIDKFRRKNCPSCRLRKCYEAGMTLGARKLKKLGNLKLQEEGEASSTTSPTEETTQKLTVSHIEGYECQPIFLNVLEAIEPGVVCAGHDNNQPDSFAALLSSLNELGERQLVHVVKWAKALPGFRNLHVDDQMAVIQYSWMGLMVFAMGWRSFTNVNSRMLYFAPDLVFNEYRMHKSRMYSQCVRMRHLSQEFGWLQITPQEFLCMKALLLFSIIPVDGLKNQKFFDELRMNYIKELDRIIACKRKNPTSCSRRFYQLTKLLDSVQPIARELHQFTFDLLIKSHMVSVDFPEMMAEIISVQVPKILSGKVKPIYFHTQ
Estrogen receptor beta (Homo sapiens), sequence (Q92731 whole entry, looked up): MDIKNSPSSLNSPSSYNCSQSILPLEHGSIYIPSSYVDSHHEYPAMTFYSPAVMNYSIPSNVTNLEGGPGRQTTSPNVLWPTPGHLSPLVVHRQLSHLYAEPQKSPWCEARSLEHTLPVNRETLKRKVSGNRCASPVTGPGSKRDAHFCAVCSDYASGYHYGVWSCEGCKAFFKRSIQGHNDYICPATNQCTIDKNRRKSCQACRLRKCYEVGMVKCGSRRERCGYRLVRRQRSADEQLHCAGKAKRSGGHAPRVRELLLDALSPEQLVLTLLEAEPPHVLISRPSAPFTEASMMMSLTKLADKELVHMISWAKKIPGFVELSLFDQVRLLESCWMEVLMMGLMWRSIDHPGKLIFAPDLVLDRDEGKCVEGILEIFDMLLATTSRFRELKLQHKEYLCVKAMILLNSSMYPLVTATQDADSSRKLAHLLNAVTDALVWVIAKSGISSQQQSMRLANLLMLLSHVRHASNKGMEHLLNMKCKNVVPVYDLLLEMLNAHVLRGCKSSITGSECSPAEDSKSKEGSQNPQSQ
Thyrotropin receptor (Homo sapiens), sequence (P16473 whole entry, looked up): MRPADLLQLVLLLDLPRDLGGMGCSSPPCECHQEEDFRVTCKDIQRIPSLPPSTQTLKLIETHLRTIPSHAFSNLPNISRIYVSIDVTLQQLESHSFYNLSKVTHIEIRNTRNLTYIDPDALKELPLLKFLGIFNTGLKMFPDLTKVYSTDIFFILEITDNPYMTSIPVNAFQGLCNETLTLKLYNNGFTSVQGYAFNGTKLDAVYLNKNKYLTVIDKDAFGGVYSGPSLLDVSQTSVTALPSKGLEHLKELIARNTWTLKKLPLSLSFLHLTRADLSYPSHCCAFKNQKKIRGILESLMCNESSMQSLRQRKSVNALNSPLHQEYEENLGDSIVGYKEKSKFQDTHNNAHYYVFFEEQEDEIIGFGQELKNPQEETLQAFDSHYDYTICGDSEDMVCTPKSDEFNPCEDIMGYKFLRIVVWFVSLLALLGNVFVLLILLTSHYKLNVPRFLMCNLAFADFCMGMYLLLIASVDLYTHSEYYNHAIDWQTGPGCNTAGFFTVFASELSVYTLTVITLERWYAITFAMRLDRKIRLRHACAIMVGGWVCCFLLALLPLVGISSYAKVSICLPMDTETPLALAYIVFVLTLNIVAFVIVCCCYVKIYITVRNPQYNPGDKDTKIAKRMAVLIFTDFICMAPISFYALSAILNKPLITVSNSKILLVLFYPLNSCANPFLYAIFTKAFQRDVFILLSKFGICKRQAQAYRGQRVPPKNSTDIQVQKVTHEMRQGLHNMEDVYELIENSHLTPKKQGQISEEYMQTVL
Estrogen receptor (Homo sapiens), sequence (P03372 whole entry, looked up): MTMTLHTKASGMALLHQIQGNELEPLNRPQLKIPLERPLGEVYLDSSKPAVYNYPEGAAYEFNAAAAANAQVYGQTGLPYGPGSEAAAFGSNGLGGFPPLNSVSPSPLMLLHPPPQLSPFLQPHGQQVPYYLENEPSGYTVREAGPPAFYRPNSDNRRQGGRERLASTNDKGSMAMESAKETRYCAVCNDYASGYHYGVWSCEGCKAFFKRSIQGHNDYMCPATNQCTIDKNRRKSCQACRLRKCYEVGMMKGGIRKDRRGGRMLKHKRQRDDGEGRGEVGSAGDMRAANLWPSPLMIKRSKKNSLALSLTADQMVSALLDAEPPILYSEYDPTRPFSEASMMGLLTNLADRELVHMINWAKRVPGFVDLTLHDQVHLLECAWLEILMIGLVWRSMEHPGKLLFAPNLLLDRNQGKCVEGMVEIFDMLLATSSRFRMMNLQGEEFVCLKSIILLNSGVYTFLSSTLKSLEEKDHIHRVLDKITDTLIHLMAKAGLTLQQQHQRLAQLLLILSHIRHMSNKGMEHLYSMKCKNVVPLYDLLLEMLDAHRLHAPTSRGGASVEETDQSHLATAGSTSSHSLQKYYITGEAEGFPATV

Cc1ccc(C(=O)Oc2ccc(C(O)CNC(C)(C)C)cc2OC(=O)c2ccc(C)cc2)cc1 (stereo not given)
inactive: Potency [1] | Potency [3] | Potency [5] | Potency [6]
active: Potency [2] 26.6 µM | Potency [4] 0.0362 µM

CC(=O)OC[C@H]1O[C@@H](n2ncc(=O)[nH]c2=O)[C@H](OC(C)=O)[C@@H]1OC(C)=O
active: Potency [2] 1.33 µM
inactive: Potency [7] | Potency [8] | Potency [3] | Potency [5] | Potency [6]

CCCCCC[C@@H](O)C/C=C\CCCCCCCC(=O)OC
inactive: Potency [7] | Potency [2] | Potency [8] | Potency [9] | Potency [3] | Potency [4] | Potency [5] | Potency [6]

CCNc1cc(O)ccc1C
inactive: Potency [10] | Potency [7] | Potency [2] | Potency [9] | Potency [3] | Potency [4] | Potency [6]

Nc1cccc([N+](=O)[O-])c1
inactive: Potency [10] | Potency [7] | Potency [2] | Potency [8] | Potency [9] | Potency [3]

COc1ccc2cccc(CCNC(C)=O)c2c1
inactive: Potency [10] | Potency [7] | Potency [8] | Potency [9] | Potency [3] | Potency [6]

Brc1c2ccccc2c(Br)c2ccccc12
inactive: activity, negative = inhibition [10] 14.5% [at 8.39 µM] | activity change, negative = cytotoxicity [7] 0.897% [at 8.39 µM] | activity change, negative = cytotoxicity [2] 1.65% [at 8.39 µM] | activity change, negative = cytotoxicity [9] 7.62% [at 8.39 µM] | activation [3] -0.192% [at 8.39 µM] | cAMP activity change [4] 1.89% [at 8.39 µM, hits give high values] | activity change, negative = inhibition [5] -6.18% [at 8.39 µM] | activity change, negative = cytotoxicity [6] 2.81% [at 8.39 µM]

C[C@H](CCC(=O)O)[C@H]1CC[C@H]2[C@@H]3CC[C@@H]4C[C@H](O)CC[C@]4(C)[C@H]3C[C@H](O)[C@]12C
inactive: Potency [1] | Potency [3] | Potency [4] | Potency [6]
active: Potency [2] 48.7 µM

O=CC1CC=CCC1 (stereo not given)
inactive: Potency [7] | Potency [2] | Potency [8] | Potency [9] | Potency [3] | Potency [5] | Potency [6]

COc1cc2c(cc1OC)C(C(C(=O)N(CCc1ccc(OC)c(OC)c1OC)CCc1ccc(OC)c(OC)c1OC)c1ccccc1)=NCC2 (stereo not given)
inactive: Potency [1] | Potency [2] | Potency [9] | Potency [5]

Brc1c2ccccc2cc2ccccc12
active: Potency [2] 61.8 µM
inactive: Potency [10] | Potency [7] | Potency [3] | Potency [4]

CN1CCC(=C2c3ccccc3Sc3ccccc32)CC1
inactive: Potency [7] | Potency [8] | Potency [3] | Potency [6]
active: Potency [2] 23.7 µM | Potency [9] 21.1 µM

C[C@@H]1C[C@H]2[C@@H]3CCC4=CC(=O)C=C[C@]4(C)[C@@]3(F)[C@@H](O)C[C@]2(C)[C@@]1(O)C(=O)COC(=O)c1ccncc1
inactive: Potency [7] | Potency [9] | Potency [3] | Potency [4] | Potency [6]
active: Potency [2] 29.8 µM | Potency [8] 0.0067 µM

CN(C)CCOC(c1ccccc1)c1ccc(Br)cc1 (stereo not given)
inactive: Potency [7] | Potency [8] | Potency [3] | Potency [4] | Potency [5]
active: Potency [2] 23.7 µM

O=C(O)C1(C(=O)O)CCC1.[NH2-].[NH2-].[Pt+2]
inactive: Potency [10] | Potency [7] | Potency [2] | Potency [3] | Potency [4] | Potency [5] | Potency [6]

C[C@@H](c1ncncc1F)C(O)(Cn1cncn1)c1ccc(F)cc1F (stereo not given in full)
inactive: Potency [7] | Potency [2] | Potency [8] | Potency [9] | Potency [3] | Potency [5] | Potency [6]

O=S(c1cc(Cl)cc(Cl)c1O)c1cc(Cl)cc(Cl)c1O
active: Potency [2] 29.8 µM
inactive: Potency [7] | Potency [8] | Potency [3] | Potency [5] | Potency [6]

Cc1cccc(Nc2ccccc2)c1
inactive: Potency [7] | Potency [2] | Potency [8] | Potency [9] | Potency [4] | Potency [5] | Potency [6]

O=C1[C@H]2CCCC[C@H]2C(=O)N1CCCCN1CCN(c2nsc3ccccc23)CC1
inactive: Potency [1] | Potency [9] | Potency [3] | Potency [5]

CCCOC(C(=O)OC1CCN(C)CC1)(c1ccccc1)c1ccccc1
active: Potency [2] 26.6 µM
inactive: Potency [1] | Potency [3] | Potency [4] | Potency [5]

C=C(C)C(=O)OCC
inactive: Potency [10] | Potency [7] | Potency [2] | Potency [3] | Potency [4] | Potency [5] | Potency [6]
